Compounds with a hit are over-represented: about 2.8% of the library has one in this group of screens.
Pol eta inh-1: qHTS for Inhibitors of Polymerase Eta | DNA polymerase eta (Homo sapiens), Q9Y253 | recombinant Pol eta, fluorescent DNA replication assay | Potency, µM (highest dose often 114 µM), usual class: inhibitors | actives 1.2% (n = 390,000) | AID 588591, 2011
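Fluorescent replication assay: 50 nM final substrate added after a 15 min room-temperature compound preincubation with 10 nM enzyme. Signal taken at 0 min and again at 10 min.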
PI5P4K alpha inh: qHTS for Inhibitors of phosphatidylinositol 5-phosphate 4-kinase (PI5P4K) | actives 1.2% (n = 330,000) | Phosphatidylinositol 5-phosphate 4-kinase type-2 alpha (Homo sapiens), P48426 | max response, % | PI5P4Kalpha enzyme, ADP-Glo luminescence, 60 min; hits give low values; active = max response of -50% or lower; inconclusive = between -30% and -50%; inactive = -30% or higher; note: value at the top dose of about 77 µM
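ADP-Glo luminescence end-point read after a 60 min room-temperature kinase reaction of PI5P4Kalpha plus substrate, initiated with ATP at 5 microM final. Buffer: 0.038 M HEPES pH 7.4, EGTA, 0.1% CHAPS, 5% DMSO.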
Pol iota inh: qHTS for Inhibitors of Polymerase Iota; DNA polymerase iota (Homo sapiens), Q9UNA4; Pol iota fluorescent replication assay, 10 min; Potency, µM (highest dose often 115 µM), usual class: inhibitors; actives 1% (n = 390,000); AID 588590, 2011
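Fluorescent replication assay read twice, at 0 min and 10 min after adding 50 nM (final) substrate. Enzyme (10 nM) and compounds were first incubated 15 min at room temperature; enzyme-free buffer wells were negative controls.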
Pol kappa inh-1: qHTS for Inhibitors of Polymerase Kappa | DNA polymerase kappa (Homo sapiens), Q9UBT6 | purified Pol kappa, fluorescent DNA synthesis assay, 10 min | Potency, µM (highest dose often 107 µM), most hits filed as inhibitors | actives 0.53% (n = 400,000) | AID 588579, 2011
Target sequence (Q9UBT6 whole entry, looked up): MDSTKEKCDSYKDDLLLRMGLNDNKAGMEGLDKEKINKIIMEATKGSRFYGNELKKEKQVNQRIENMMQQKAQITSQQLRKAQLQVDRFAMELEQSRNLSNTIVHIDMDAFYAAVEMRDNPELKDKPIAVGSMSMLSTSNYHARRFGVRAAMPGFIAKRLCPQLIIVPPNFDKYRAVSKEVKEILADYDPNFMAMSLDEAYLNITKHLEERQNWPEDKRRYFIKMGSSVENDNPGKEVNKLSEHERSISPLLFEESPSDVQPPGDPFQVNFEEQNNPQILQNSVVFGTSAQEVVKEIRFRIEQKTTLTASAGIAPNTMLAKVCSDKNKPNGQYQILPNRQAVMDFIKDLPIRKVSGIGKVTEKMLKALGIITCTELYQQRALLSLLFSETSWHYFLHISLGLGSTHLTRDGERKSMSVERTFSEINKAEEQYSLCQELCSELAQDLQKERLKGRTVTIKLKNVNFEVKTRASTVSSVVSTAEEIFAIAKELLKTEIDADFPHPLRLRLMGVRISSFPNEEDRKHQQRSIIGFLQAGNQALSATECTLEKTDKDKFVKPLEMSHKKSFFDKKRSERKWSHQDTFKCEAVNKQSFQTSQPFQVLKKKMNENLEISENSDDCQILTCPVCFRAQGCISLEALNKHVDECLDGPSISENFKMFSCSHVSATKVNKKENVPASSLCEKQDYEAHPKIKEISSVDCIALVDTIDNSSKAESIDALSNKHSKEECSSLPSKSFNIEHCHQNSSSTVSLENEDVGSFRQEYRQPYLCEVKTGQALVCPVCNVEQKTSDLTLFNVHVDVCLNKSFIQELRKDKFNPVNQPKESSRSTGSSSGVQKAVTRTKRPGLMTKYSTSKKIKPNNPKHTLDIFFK
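Fluorescent qHTS in 1536-well format: enzyme (10 nM) and compound sat 15 min at room temperature before 50 nM substrate (final) was added. Signal taken at 0 and 10 min; no-enzyme buffer wells were negative controls.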
POLB inh: qHTS Assay for Inhibitors of DNA Polymerase Beta; P06746; Pol beta primer extension/strand displacement, fluorescence kinetic; Potency, µM (highest dose often 114 µM), actives largely listed as inhibitors; actives 1.3% (n = 340,000); AID 485314, 2010
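10 nM enzyme + cpd, 15 min RT; start with substrate 50 nM final; read 0 min and after 10 min RT. Corrected, normalized data; 4-parameter Hill curve fit.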
WRN inhibitor: qHTS for Inhibitors of WRN Helicase; actives 0.46% (n = 360,000); WRN helicase unwinding, fluorescent forked duplex, kinetic; Potency, µM (highest dose often 114 µM), hits mostly inhibitors; Bifunctional 3'-5' exonuclease/ATP-dependent helicase WRN (Homo sapiens), Q14191; note: nearly all actives have a fitted effect of over 55% in size
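Kinetic fluorescence helicase assay: unwinding of a quenched forked DNA duplex (100 nM final) with 2 mM ATP final raises red fluorescence (525/598 nm). Compounds sat 15 min at room temperature with 20 nM WRN beforehand.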
TbPGK inh: qHTS for inhibitors of Phosphogylcerate Kinase: Hit Validation Screen; Potency, µM (top dose mostly 57.5 µM), hits mostly inhibitors; actives 79% (n = 500); shares compounds with Pol kappa inh-1; TbPGK coupled GAPDH assay, Kinase-Glo luminescence; note: nearly all actives have a fitted effect of over 65% in size
Pol iota confirm: qHTS for Inhibitors of Polymerase Iota: Confirmatory Assay for Cherry-picked Compounds | shares compounds with Pol kappa inh-1 | Pol iota primer extension, TAMRA/BHQ fluorescence | Potency, µM, actives largely listed as inhibitors | actives 77% (n = 1,500)
Pol kappa inh-2: qHTS for Inhibitors of Polymerase Kappa: Confirmatory Assay for Cherry-picked Compounds; AID 720501, 2013; actives 76% (n = 920); shares compounds with Pol eta inh-1; Potency, µM, usual class: inhibitors; purified Pol-kappa, fluorescent strand-displacement substrate
Pol eta inh-2: qHTS for Inhibitors of Polymerase Eta: Confirmatory Assay for Cherry-picked Compounds; Pol eta primer extension, TAMRA/BHQ fluorescence, 10 min; Potency, µM, usual class: inhibitors; shares compounds with Pol eta inh-1; actives 64% (n = 2,600)
Numbers stand for hits; – = inactive; ? = inconclusive; · = not tested or not shown; ! = not confirmed by another sample; [ ] = another dose, or the depositor's remark. Unless noted, calls come from the whole dose curve; as a rule, active = well fitted curve in the direction sought with a large enough effect; inconclusive = small, poorly fitted or top-dose-only effect, or another doubt; inactive = no such curve, though single readings can be large; an effect the other way counts as inactive or inconclusive.

SMILES	Pol eta inh-1	PI5P4K alpha inh	Pol iota inh	Pol kappa inh-1	POLB inh	WRN inhibitor	Pol iota confirm	Pol eta inh-2	others
CCOC(=O)C1=C(COC(=O)/C=C/c2ccco2)NC(=O)NC1C (stereo unspecified)	11µM	-54	14µM	50µM	·	?	19	27
CCOc1ccc(NC(=O)C2CCCN(S(=O)(=O)c3c(C)noc3/C=C/N(C)C)C2)cc1 (stereo unspecified)	–	·	–	–	–	·	·	·
O=C(O)c1ccccc1C=NNc1ccc([N+](=O)[O-])cn1	–	–	–	–	·	–	·	·
O=C(O)c1cccc(-c2ccc(/C=C3/SC(=Nc4ccccc4)N(Cc4cccnc4)C3=O)o2)c1	7.1µM	–	?	?	?	?	38	43	TbPGK inh=6.5µM;Pol kappa inh-2=21
CCCCC/C=C\C/C=C\C/C=C\CCCCC(=O)O	20µM	-54	40µM	50µM!	·	?	67	30	Pol kappa inh-2=21
COc1ccc(/C=N/Nc2cc(N3CCOCC3)ncn2)c(OC)c1	–	–	–	–	–	–	·	·
CCOC(=O)c1cnc2cc(F)c(F)cc2c1Nc1ccccc1O	–	·	–	–	–	·	·	·
O=C(CN1C(=O)N/C(=C\c2cccn2-c2cccc(C(=O)O)c2)C1=O)Nc1cccc(Cl)c1	·	·	·	·	·	·	·	·	Pol kappa inh-2=?
CCOc1ccc(NC(=O)Cn2nnc(C(=O)NCCc3ccccc3)c2N)cc1	?	·	?	?	?	·	·	·	Pol kappa inh-2=?
CN(C)CCCNC(=O)c1ccc(-c2cc(O)c3ncccc3c2)cc1	–	·	–	–	·	·	47	?
Cc1cc(C)n2nc(C(=O)OCC(=O)c3cc(C)n(C)c3C)nc2n1	14µM	?	?	?	32µM	?	?	85
Cc1cccc(N2C(=O)C(CC(=O)Nc3ccc(F)cc3)N(C3CCCC3)C2=O)c1 (stereo unspecified)	–	·	–	–	–	·	·	·
O=C1CCCC(O)=C1N=Nc1ccc2c(c1)OCO2	–	–	–	–	–	–	·	·
COc1ccccc1CN1CCCC(CNC(=O)c2cccc3ccccc23)C1 (stereo unspecified)	–	–	–	–	–	–	·	·
COc1ccccc1NC(=O)c1cc2cc3ccc(OC)c(Cl)c3nc2s1	?	·	–	–	2.82µM	·	·	?	Pol kappa inh-2=21.2
Cc1ccc(NC(=O)CN2C(=O)N/C(=C\c3cccn3-c3ccc(C(=O)NS(C)(=O)=O)cc3)C2=O)cc1	·	·	·	·	·	·	·	?
CC(/C=N/n1c(-c2ccncc2)n[nH]c1=S)=C\c1ccco1	?	?	20µM	50µM	–	?	·	?
COC(=O)c1cc(-c2ccc(Br)cc2)c2c(=O)n(C)c(=O)n(C)c2n1	–	–	–	–	–	–	·	·
N#Cc1c(NC(=O)/C=C/C(=O)O)sc2c1CCN(Cc1ccccc1)C2	28µM	?	–	–	32µM	–[11.6 µM]	47	48	Pol kappa inh-2=24
CCCCN(CCCC)C(=O)c1c[nH]c2ccc(S(=O)(=O)Nc3cccc(Cl)c3C)cc2c1=O	40µM	·	79µM	–	35µM	·	·	76	Pol kappa inh-2=15

Source: PubChem (National Center for Advancing Translational Sciences (NCATS))
